The source made the active and inactive calls.

We go through 14 molecules from PubChem BioAssay.

The test system of experiment [1] is Plasmodium falciparum Sir2 (PF13_0152, Sir2A). Nature of the experiment: Plasmodium falciparum Sir2A binding compounds – biochemical, small-molecule microarray, 635 nm fluorescence, primary screen (AID 1098).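 Further: score merges spot fluorescence intensity with its signal-to-noise ratio.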 The conditions noted are these: fluorescence 635 nm, higher = more signal.
Experiment [2] in a line: probe aDKK1 binding to arrayed compounds – biochemical, biotinylated probe, 635/667 nm fluorescence, primary screen (AID 1099).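 Further: score merges 667nm spot fluorescence with signal to noise across triplicate slides; reference of the scale not given here.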 The conditions noted are these: small-molecule microarray, higher = more signal.
The nature of experiment [3]: probe aCHRDL2 binding to arrayed compounds – biochemical, biotinylated probe, 635/667 nm fluorescence, primary screen (AID 1100). The note with it: small-molecule microarray, higher = more signal.
A short description of experiment [4]: change in splice reporter luminescence, either direction, cell-based, HEK293, spliceosome inhibition project, primary screen (AID 1101).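 Further: HEK293 cells carrying a splicing-competent luciferase reporter gene; test concentration not given here.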 The conditions noted are these: HEK293 splicing luciferase reporter, 24 h, higher = more signal, called active from +8 up or from −8 down. Background: A reporter such as luciferase makes a cellular process visible.
Experiment [5] has as its target Fibroblast growth factor 10 (Homo sapiens) (UniProt O15520). As to the kind of experiment: compounds binding fibroblast growth factor 10 – biochemical, small-molecule microarray, 635 nm fluorescence, primary screen (AID 1102). The note with it: FGF10 binding, fluorescence 635 nm, higher = more signal.
The test system of experiment [6] is glycogen synthase kinase-3 (GSK3A per assay name; protocol says GSK3B). Nature of the experiment: compounds binding glycogen synthase kinase-3 – biochemical, small-molecule microarray, 635 nm fluorescence, GSK3A, primary screen (AID 1103). Further: the record names both GSK3A and GSK3B. The note with it: fluorescence 635 nm, higher = more signal.
Experiment [7] concerns the target Epidermal growth factor receptor (Homo sapiens) (UniProt P00533). Nature of the experiment: compounds binding epidermal growth factor receptor – biochemical, small-molecule microarray, 635 nm fluorescence, primary screen (AID 1104).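 Further: score merges 667 nm emission intensity with spot signal to noise over triplicate slides.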 The note with it: EGFR binding, higher = more signal.
In experiment [8] the target is Follistatin-related protein 3 (Homo sapiens) (UniProt O95633). Nature of the experiment: compounds binding follistatin-related protein 3 – biochemical, small-molecule microarray, 635 nm fluorescence, primary screen (AID 1105).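 Further: score merges emission near 667 nm and signal to noise per printed spot across three slides.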 The conditions noted are these: FSTL3 binding, higher = more signal.
Chain of Follistatin-related protein 3 (Homo sapiens) (O95633 whole entry, looked up): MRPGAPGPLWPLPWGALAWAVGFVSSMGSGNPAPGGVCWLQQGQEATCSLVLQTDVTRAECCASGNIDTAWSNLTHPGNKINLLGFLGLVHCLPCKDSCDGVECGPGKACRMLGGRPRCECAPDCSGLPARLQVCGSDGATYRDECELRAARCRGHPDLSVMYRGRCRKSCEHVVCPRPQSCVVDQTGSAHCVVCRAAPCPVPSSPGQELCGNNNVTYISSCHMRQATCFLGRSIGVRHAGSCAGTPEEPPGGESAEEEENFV
Experiment [9] concerns the target Dickkopf-related protein 1 (Homo sapiens) (UniProt O94907). As to the kind of experiment: small molecules binding DKK1 protein – biochemical, small-molecule microarray, 635 nm fluorescence scan, primary screen (AID 1106).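 Further: score merges emission near 667 nm with signal to noise over three replicate slides.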 The note with it: higher = more signal.
Experiment [10] concerns Inhibin beta A chain (activin A). As to the kind of experiment: small molecules binding activin A – biochemical, small-molecule microarray, 635 nm fluorescence scan, primary screen (AID 1107).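 Further: mouse activin A protein probed at 4.33 µg/mL on printed slides; score merges bound-protein fluorescence near 667 nm with spot signal-to-noise.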 The conditions noted are these: INHBA, higher = more signal.

Chain of Dickkopf-related protein 1 (Homo sapiens) (O94907 whole entry, looked up): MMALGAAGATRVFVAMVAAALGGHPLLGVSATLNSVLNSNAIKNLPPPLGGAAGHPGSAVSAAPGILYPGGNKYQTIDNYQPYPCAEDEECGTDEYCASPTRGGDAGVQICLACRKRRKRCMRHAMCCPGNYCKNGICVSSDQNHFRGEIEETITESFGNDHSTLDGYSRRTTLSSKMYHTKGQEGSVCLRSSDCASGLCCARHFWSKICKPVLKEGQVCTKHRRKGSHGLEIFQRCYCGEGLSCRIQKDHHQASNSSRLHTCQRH
Chain of Epidermal growth factor receptor (Homo sapiens) (P00533 whole entry, looked up): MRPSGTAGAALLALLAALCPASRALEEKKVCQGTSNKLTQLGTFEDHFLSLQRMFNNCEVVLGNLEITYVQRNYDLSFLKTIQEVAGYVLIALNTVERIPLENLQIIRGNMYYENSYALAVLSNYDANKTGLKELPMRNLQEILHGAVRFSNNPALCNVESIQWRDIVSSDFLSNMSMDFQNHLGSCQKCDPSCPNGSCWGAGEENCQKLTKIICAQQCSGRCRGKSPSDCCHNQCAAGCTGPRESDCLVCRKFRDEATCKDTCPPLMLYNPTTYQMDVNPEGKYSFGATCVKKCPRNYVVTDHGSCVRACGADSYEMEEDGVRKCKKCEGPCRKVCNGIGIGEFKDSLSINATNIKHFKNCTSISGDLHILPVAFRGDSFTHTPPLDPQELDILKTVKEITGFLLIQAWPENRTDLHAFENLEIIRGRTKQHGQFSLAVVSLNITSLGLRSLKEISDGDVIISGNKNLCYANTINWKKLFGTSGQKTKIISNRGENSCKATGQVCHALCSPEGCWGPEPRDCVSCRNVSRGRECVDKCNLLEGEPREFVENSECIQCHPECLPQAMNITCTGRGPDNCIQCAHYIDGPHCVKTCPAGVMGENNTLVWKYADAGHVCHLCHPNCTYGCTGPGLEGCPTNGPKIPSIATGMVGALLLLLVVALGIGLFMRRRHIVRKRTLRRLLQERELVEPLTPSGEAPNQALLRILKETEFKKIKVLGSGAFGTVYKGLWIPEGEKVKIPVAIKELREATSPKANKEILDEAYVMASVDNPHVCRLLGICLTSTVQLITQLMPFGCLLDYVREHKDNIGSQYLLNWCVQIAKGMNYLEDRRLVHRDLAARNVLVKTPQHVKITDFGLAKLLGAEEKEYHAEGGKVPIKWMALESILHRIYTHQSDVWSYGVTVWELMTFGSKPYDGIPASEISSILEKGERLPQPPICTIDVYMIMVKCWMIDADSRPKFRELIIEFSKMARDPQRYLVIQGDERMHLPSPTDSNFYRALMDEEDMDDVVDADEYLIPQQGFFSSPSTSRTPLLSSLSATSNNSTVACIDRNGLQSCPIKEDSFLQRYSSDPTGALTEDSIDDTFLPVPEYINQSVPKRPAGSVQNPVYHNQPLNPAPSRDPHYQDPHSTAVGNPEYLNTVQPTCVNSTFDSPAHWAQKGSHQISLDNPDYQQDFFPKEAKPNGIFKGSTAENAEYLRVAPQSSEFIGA
Chain of Fibroblast growth factor 10 (Homo sapiens) (O15520 whole entry, looked up): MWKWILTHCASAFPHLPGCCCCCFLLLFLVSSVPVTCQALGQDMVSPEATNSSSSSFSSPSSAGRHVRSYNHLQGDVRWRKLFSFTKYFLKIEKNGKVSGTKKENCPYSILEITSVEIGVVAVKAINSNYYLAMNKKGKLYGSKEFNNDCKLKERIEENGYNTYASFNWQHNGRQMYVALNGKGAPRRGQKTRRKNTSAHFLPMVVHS

With `C=C(COC)/C(=C/C[C@H](OC(C)=O)c1ccc(OCCO)cc1)c1cc(C(=O)OC)ccc1OC`, the composite z-score in experiment [1] was 1.38; in [2], 0.0841; in [3], -0.24; in [5] it was 1.48; in experiment [6], 0.416; in [7] it was 0.148. For the same molecule, the composite z-score in experiment [8] was determined as 0.924; in experiment [9], 0.468; in experiment [10], 0.72. The z-score in [4] is -0.195 (inactive).
For `O=C1O[C@H](c2ccccc2)[C@H](c2ccccc2)N2[C@H]1[C@@H](C(=O)O)[C@]1(C(=O)Nc3ccc(C#CC4=CCCCC4)cc31)[C@H]2c1ccc(O)cc1`, the composite z-score in [1] was 1.37; in [2] it was -0.0007; in experiment [3], 0.0645; in [5] it was 1.06; in experiment [6], 0.908; in experiment [7], 0.23. The composite z-score in experiment [8] worked out at 0.844; in [9] it was 1.11; in experiment [10] it was 0.855. Moreover, the z-score in experiment [4] was -0.824 (inactive).
`O=C1C[C@@](C(=O)NCCN2CCOCC2)(c2ccc([N+](=O)[O-])cc2)[C@@H](c2ccc(CO)cc2I)N1C1CCCCC1`: the composite z-score in experiment [1] was 0.979; in [2], -0.0973; in [3], -0.0907; in experiment [5] it was 0.76; in [6], 1.15; in experiment [7] it was 0.593. For the same molecule, the composite z-score in experiment [8] was 0.926; in experiment [9] it was 0.397; in experiment [10], 0.454. Moreover, in [4], the z-score was -0.131 (inactive).
With `COC(=O)[C@@]1(Cc2ccccc2)[C@@H]2C(=CC(=O)[C@H]2CC(=O)C(=O)N(C)C)CN1C(=O)c1ccccc1`, the composite z-score in experiment [1] worked out at 0.971; in experiment [2], 1.08; in experiment [3], 1.17; in experiment [5], 0.473; in experiment [6], 0.982; in experiment [7], 0.159. Further, the composite z-score was 0.471 in experiment [8], -0.465 in [9] and 1.25 in experiment [10]. For the same molecule, the z-score in [4] was 2.93 (inactive).
Turning to `O=C1OCCC=C[C@H]2OC34C=CCN(Cn5nnc6ccccc65)C(=O)[C@H]3N(CCCCCCO)C(=O)[C@@H]4C12` (stereo not given in full), the composite z-score in [1] was 1.8; in experiment [2], -0.0278; in experiment [3] it was 0.337; in [5], -0.893; in experiment [6], -0.357; in experiment [7], -1.23. The composite z-score in [8] was -0.822; in experiment [9], -1.03; in experiment [10] it was -0.157. For the same molecule, the z-score in experiment [4] is 0.415 (inactive).
On to `COc1ccccc1CN1C(=O)c2ccccc2[C@@]2(Cc3ccccc3N(CC(F)(F)F)C2=O)[C@@H]1c1ccc(CO)cc1`, for which the composite z-score in experiment [1] is 0.144; in experiment [2], -0.435; in [3] it was -0.167; in [5], 0.507; in [6], 0.524; in experiment [7] it was 0.414. Besides, the figures for the composite z-score in [8], in experiment [9] and in experiment [10] were 0.614, 0.564 and 1.03, respectively. In addition, in experiment [4], the z-score was 1.49 (inactive).
For `C=C(/C(=C/C[C@H](OC(C)=O)c1ccccc1OCCO)c1cc(C(=O)OC)ccc1OC)C(C)C`, the composite z-score was 1.64 in experiment [1]; -0.15 in experiment [2]; -0.192 in [3]; 0.634 in experiment [5]; -0.122 in [6]; -0.167 in experiment [7]. Besides, the composite z-score in [8] is 0.0218; in [9] it was -0.0716; in [10] it was 0.721. Further, the z-score in [4] was -0.736 (inactive).
As for `NC(=O)N1C(=O)C2C(C1=O)C1C=C(CCCO)C2C(c2cccs2)N1Cc1cccc(OC(F)(F)F)c1` (stereo not given), the composite z-score in [1] is 1.41; in experiment [2] it was -0.0349; in experiment [3], -0.123; in experiment [5] it was 0.493; in experiment [6], 0.177; in experiment [7], 0.121. Moreover, the composite z-score in experiment [8] is 0.211; in [9] it was -0.184; in experiment [10], 0.944. Also, the z-score in [4] is 0.23 (inactive).
On to `Cc1ccc(S[C@]2(C(=O)NCC(F)(F)F)CC(=O)N(Cc3ccccc3C(F)(F)F)[C@@H]2c2ccc(CO)cc2I)cc1`, for which the composite z-score is 1.46 in experiment [1]; -0.255 in experiment [2]; 0.956 in experiment [3]; -1.34 in experiment [5]; -1.49 in [6]; -1.96 in [7]. Also, the composite z-score in [8] is -1.28; in experiment [9] it was -1.7; in [10] it was 0.283. Moreover, the z-score in [4] was -0.0164 (inactive).
Take `[N-]=[N+]=NCc1ccccc1C[C@@]1(C(=O)NCc2ccccc2)N=C(c2ccc(OCCCO)cc2)O[C@@H]1c1ccccc1N=[N+]=[N-]`: the composite z-score is -0.108 in [1]; 0.559 in experiment [2]; 1.13 in [3]; 0.894 in experiment [5]; 1.21 in [6]; -0.475 in experiment [7]. Further, the figures for the composite z-score in experiment [8], in experiment [9] and in experiment [10] were -0.206, -0.666 and 0.376, respectively. Also, the z-score in experiment [4] was -0.758 (inactive).
Take `COCCOC(=O)N1C(=O)[C@@]2(c3cc(C#CCC(C(=O)OC)C(=O)OC)ccc31)[C@H](C(=O)N1CCc3cc(OC)c(OC)cc3C1)[C@H]1C(=O)O[C@H](c3ccccc3)[C@H](c3ccccc3)N1[C@@H]2c1ccc(OCCO)cc1`: the composite z-score in experiment [1] is 1.37; in [2], 0.0202; in experiment [3], 0.0313; in [5] it was 1.24; in experiment [6], 1.31; in experiment [7] it was 0.936. Further, the values for the composite z-score in [8], in [9] and in [10] were 1.3, 0.943 and 0.541, respectively. For the same molecule, in experiment [4], the z-score was 0.382 (inactive).
On to `C=CCC(OC(C)=O)[C@@H]1[C@@H](N(Cc2cc3ccccc3o2)C(=O)Cc2ccc(F)cc2)c2cc(OCCCO)ccc2N1C(=O)c1ccc2ccccc2c1` (stereo not given in full), for which the composite z-score in [1] is -0.365; in [2], -0.0572; in [3], 0.165; in experiment [5], -0.234; in experiment [6], -0.711; in [7], 0.0137. In addition, the values for the composite z-score in experiment [8], in [9] and in [10] were 0.331, 0.0521 and 1.04, respectively. The z-score in experiment [4] is 0.111 (inactive).
For the molecule `CN1C(=O)C2C=CC(C(O)C#Cc3ccccc3)N(Nc3ccccc3)C2C1=O` (stereo not given), the composite z-score in experiment [1] was found to be 1.58; in experiment [2], 0.932; in experiment [3], 0.891; in experiment [5], 1.33; in [6], 1.31; in [7], 0.56. In addition, the composite z-score is 1.42 in [8], -0.184 in experiment [9] and 0.926 in experiment [10]. Further, the z-score in [4] is 1.24 (inactive).
Turning to `COc1cc2c(cc1OC)CN(C(=O)[C@@H]1[C@H]3C(=O)O[C@H](c4ccccc4)[C@H](c4ccccc4)N3[C@H](c3ccc(OCCO)cc3)[C@@]13C(=O)Nc1ccc(C#CC4(O)CCCCCC4)cc13)CC2`, the composite z-score in experiment [1] is 1.21; in [2], 0.7; in experiment [3] it was -0.386; in [5], 1.47; in experiment [6] it was 1.3; in experiment [7], 0.741. Besides, the composite z-score came out at 1.11 in [8], 0.698 in [9] and 0.282 in [10]. The z-score in experiment [4] is -1.38 (inactive).
